PubChem BioAssay (NCATS)
Several values for one entry are separate records, joined by “and”; a condition that tells them apart may be missing. Equal values may be shown once. Records with an inconclusive call do not appear. Activity calls are given as the source filed them. Unless noted, calls follow the shape of the dose curve; as a rule, active = well fitted curve in the direction sought with a large enough effect; inconclusive = small, poorly fitted or top-dose-only effect, or another doubt; inactive = no such curve, though single readings can be large; an effect the other way counts as inactive or inconclusive.

Key:
UISO = assay: qHTS assay to identify novel small-molecules to repurpose for Merkel cell carcinoma treatment (AID 1296009); settings: MCC and control cell lines, CellTiter-Glo viability, 72 h; series mostly up to 46 µM; also: nearly all actives have a fitted effect of over 60% in size; also: potency is read from the fitted curve at half-maximal effect
In short: (§1)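 72 hr, 37 degree celsius; NPC 8-pt / MIPE 11-pt dose response; compound pinned in DMSO; CellTiter-Glo, 10 min RT, luminescence; normalized to no-cell and DMSO controls.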

WaGa = assay: as above; settings: MCC and control cell lines, CellTiter-Glo viability, 72 h; series mostly up to 46 µM
In short: as §1

C33A = assay: Primary qHTS to identify gynecologic anti-cancer compounds using libraries of approved drugs and bioactive compounds (AID 1345084); settings: Gynecologic cancer cell panel viability, ATPlite luminescence, 48 h; series mostly up to 57.5 µM; also: nearly all actives have a fitted effect of over 55% in size; also: potency is read from the fitted curve at half-maximal effect
In short: (§2)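 Cells, 1,000 per well, plated 16 h, then exposed 48 h at 37 C to compounds. Viability by ATPlite luminescence after 15 min at room temperature.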

CAOV3 = assay: as above; settings: Gynecologic cancer cell panel viability, ATPlite luminescence, 48 h; series mostly up to 57.5 µM
In short: as §2

CASKI = assay: as above; settings: Gynecologic cancer cell panel viability, ATPlite luminescence, 48 h; series mostly up to 57.5 µM
In short: as §2

Es-2 = assay: as above; settings: Gynecologic cancer cell panel viability, ATPlite luminescence, 48 h; series mostly up to 57.5 µM
In short: as §2

HeLa = assay: as above; settings: Gynecologic cancer cell panel viability, ATPlite luminescence, 48 h; series mostly up to 57.5 µM
In short: as §2

Hek293T = assay: as above; settings: Gynecologic cancer cell panel viability, ATPlite luminescence, 48 h, control line for the selectivity index; series mostly up to 57.5 µM
In short: as §2

OV90 = assay: as above; settings: Gynecologic cancer cell panel viability, ATPlite luminescence, 48 h; series mostly up to 57.5 µM
In short: as §2

PA-1 = assay: as above; settings: Gynecologic cancer cell panel viability, ATPlite luminescence, 48 h; series mostly up to 57.5 µM
In short: as §2

SKOV3 = assay: as above; settings: Gynecologic cancer cell panel viability, ATPlite luminescence, 48 h; series mostly up to 57.5 µM
In short: as §2

Tov-21-G = assay: as above; settings: Gynecologic cancer cell panel viability, ATPlite luminescence, 48 h; series mostly up to 57.5 µM
In short: as §2

Tov112D = assay: as above; settings: Gynecologic cancer cell panel viability, ATPlite luminescence, 48 h; series mostly up to 57.5 µM
In short: as §2

[1] = Drug repurposing screens with cells derived from glioblastoma tumor samples (AID 1345199); settings: GBM patient neurospheres viability, ATP luminescence, 48 h; also: nearly all actives have a fitted effect of over 40% in size; also: potency is read from the fitted curve at half-maximal effect; as to activity, negative = cell killing: % is scaled to controls: 0 for no effect and ±100 for the full control effect
In short: (§3)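 Four patient lines of CD133+ GBM neurospheres were screened at several concentrations; hits were retested in those lines plus three slower-growing GBM lines, using 48-hour treatment and ATP-based viability.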

astro = assay: as above; settings: viability, ATP luminescence, 48 h; series mostly up to 45.9 µM
In short: as §3

JEG-3 = assay: Primary qHTS to identify gynecologic anti-cancer compounds using libraries of approved drugs and bioactive compounds (AID 1345084); settings: Gynecologic cancer cell panel viability, ATPlite luminescence, 48 h; series mostly up to 57.5 µM; also: nearly all actives have a fitted effect of over 55% in size; also: potency is read from the fitted curve at half-maximal effect
In short: as §2

[2] = target: Nuclear receptor subfamily 1 group I member 2 (Rattus norvegicus) (UniProt Q9R1A7); assay: qHTS assay for small molecule activators of the rat pregnane X receptor (rPXR) signaling pathway (AID 651751; call rule not given here; also: 0% is about no effect); settings: rPXR reporter cells, luciferase (One-Glo), 24 h
Chain of Nuclear receptor subfamily 1 group I member 2 (Rattus norvegicus) (Q9R1A7 whole entry, looked up): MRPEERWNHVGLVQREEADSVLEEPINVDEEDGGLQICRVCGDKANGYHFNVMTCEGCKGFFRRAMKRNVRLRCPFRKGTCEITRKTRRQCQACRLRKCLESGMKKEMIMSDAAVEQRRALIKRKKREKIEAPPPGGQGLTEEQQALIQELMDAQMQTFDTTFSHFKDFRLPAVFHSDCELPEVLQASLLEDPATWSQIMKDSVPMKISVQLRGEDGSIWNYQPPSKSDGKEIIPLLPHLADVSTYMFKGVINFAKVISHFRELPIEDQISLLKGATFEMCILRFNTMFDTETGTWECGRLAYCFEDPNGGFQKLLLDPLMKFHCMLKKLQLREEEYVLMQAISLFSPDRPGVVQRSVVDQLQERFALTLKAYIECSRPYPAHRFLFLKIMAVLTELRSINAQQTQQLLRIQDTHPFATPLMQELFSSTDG

[3] = qHTS assay for small molecule activators of the human pregnane X receptor (PXR) signaling pathway (AID 720659; call rule not given here; also: 0% is about no effect)
[4] = qHTS assay to identify inhibitors of the type 1 interferon - major histocompatibility complex class I in skeletal muscle: Counter screen cell viability and HiBit confirmation (AID 1347412); settings: iHSKM muscle cells + IFN-b, HiBiT or CellTiter-Glo, 24 h; Potency: HiBiT; Viability, at 45.9 µM (top of the series); also: nearly all actives have a fitted effect of over 60% in size; also: potency is read from the fitted curve at half-maximal effect
In short: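 Myoblasts (C25cl48, HLA-B HiBiT) seeded in medium without dexamethasone, IFN-b 4 ng/ml added except unstimulated columns; 1 hr later compounds pinned (12-pt 1:3, top 46 uM final). Incubated 24 hrs, lysed 10 min, luminescence measured.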

[5] = at 45.9 µM (top of the series), tumour line B
[6] = at 45.9 µM (top of the series), tumour line D
[7] = at 46 µM (top of the series), tumour line A

Cc1ncc(CNC(=O)N(CCCl)N=O)c(N)n1
inactive: Potency (UISO) | Potency (WaGa) | Potency (C33A) | Potency (CAOV3) | Potency (CASKI) | Potency (Es-2) | Potency (HeLa) | Potency (Hek293T) | Potency (PA-1) | Potency (SKOV3) | Potency (Tov-21-G) | Potency (Tov112D) | activity, negative = cell killing [1, 5] -2.44% | activity, negative = cell killing [1, 6] -2.73% | activity, negative = cell killing [1, 7] -26.1% | Potency (astro)
active: Potency (OV90) 35.5 µM

CN1C[C@H](CNC(=O)OCc2ccccc2)C[C@@H]2c3cccc4c3c(cn4C)C[C@H]21
inactive: Potency (C33A) | Potency (CASKI) | Potency (Es-2) | Potency (HeLa) | Potency (Hek293T) | Potency (JEG-3) | Potency (OV90) | Potency (PA-1) | Potency (Tov-21-G) | Potency (Tov112D)

Clc1ccc(CCC(Cn2ccnc2)Sc2c(Cl)cccc2Cl)cc1 (centres undefined)
inactive: Potency (WaGa) | Potency (CAOV3) | Potency (CASKI) | Potency (Es-2) | Potency (HeLa) | Potency (JEG-3) | Potency (Tov-21-G) | Potency (Tov112D) | activity, negative = cell killing ([1]; at 21.2 µM (top of the series), tumour line B) -25.1%
active: Potency ([1]; tumour line A) 1.12 µM

COc1ccc2c(c1OC)CN1CCc3cc4c(cc3C1C2)OCO4 (centres undefined)
active: Potency (WaGa) 16.6 µM
inactive: Potency (CAOV3) | Potency (Es-2) | Potency (HeLa) | Potency (JEG-3) | Potency (SKOV3) | Potency (Tov-21-G) | Potency (Tov112D)

NCC(O)c1ccc(O)cc1 (centres undefined)
inactive: Potency (UISO) | Potency (WaGa) | Potency (C33A) | Potency (CAOV3) | Potency (CASKI) | Potency (Es-2) | Potency (HeLa) | Potency (Hek293T) | Potency (OV90) | Potency (PA-1) | Potency (SKOV3) | Potency (Tov-21-G) | Potency (Tov112D) | activity, negative = cell killing [1, 5] -12.4% | activity, negative = cell killing [1, 6] -9.81% | max response [2] 2.53% | outcome [3]

C[C@H]1O[C@@H](O[C@H]2[C@@H](O)C[C@H](O[C@H]3[C@@H](O)C[C@H](O[C@H]4CC[C@@]5(C)[C@H](CC[C@@H]6[C@@H]5CC[C@]5(C)[C@@H](C7=CC(=O)OC7)CC[C@]65O)C4)O[C@@H]3C)O[C@@H]2C)C[C@H](O)[C@@H]1O
inactive: max response [2] -1.87% | outcome [3]
active: Potency (WaGa) 0.0211 µM | Potency (C33A) 100 nM and 89.1 nM | Potency (CAOV3) 316 nM and 282 nM | Potency (CASKI) 398 nM and 794 nM | Potency (Es-2) 282 nM and 100 nM | Potency (HeLa) 282 nM and 89.1 nM | Potency (Hek293T) 282 nM and 224 nM | Potency (OV90) 0.708 µM | Potency (PA-1) 282 nM and 126 nM | Potency (SKOV3) 251 nM and 112 nM | Potency (Tov-21-G) 112 nM and 100 nM | Potency (Tov112D) 0.0891 µM | Potency [4] 0.0497 µM

N[C@@H]1C[C@H]1c1ccccc1
inactive: Potency (UISO) | Potency (WaGa) | Potency (C33A) | Potency (CAOV3) | Potency (Es-2) | Potency (HeLa) | Potency (Hek293T) | Potency (OV90) | Potency (PA-1) | Potency (SKOV3) | Potency (Tov-21-G) | Potency (Tov112D) | activity, negative = cell killing [1, 5] -7.72% | activity, negative = cell killing [1, 6] -6.02%

CC[C@@H](CO)NC(=O)[C@@H]1C=C2c3cccc4c3c(cn4C)C[C@H]2N(C)C1
inactive: Potency (C33A) | Potency (CAOV3) | Potency (CASKI) | Potency (Es-2) | Potency (HeLa) | Potency (Hek293T) | Potency (JEG-3) | Potency (OV90) | Potency (PA-1) | Potency (SKOV3) | Potency (Tov-21-G) | Potency (Tov112D)
active: Potency ([1]; tumour line A) 35.5 µM | Potency ([1]; tumour line B) 17.8 µM

COc1ccc(Cc2nccc3cc(OC)c(OC)cc23)cc1OC
active: Potency (OV90) 11.2 µM | Potency (SKOV3) 25.1 µM
inactive: Potency (UISO) | Potency (WaGa) | Potency (CAOV3) | Potency (Tov-21-G) | Potency (Tov112D)

CC[C@@H](CO)NC(=O)[C@@H]1C=C2c3cccc4[nH]cc(c34)C[C@H]2N(C)C1
inactive: Potency (UISO) | Potency (WaGa) | Potency (C33A) | Potency (CAOV3) | Potency (CASKI) | Potency (Es-2) | Potency (HeLa) | Potency (Hek293T) | Potency (OV90) | Potency (PA-1) | Potency (Tov-21-G) | Potency (Tov112D) | activity, negative = cell killing [1, 7] 16.5%

CCOC(=O)C1(c2ccccc2)CCN(CCC(C#N)(c2ccccc2)c2ccccc2)CC1
inactive: Potency (C33A) | Potency (CAOV3) | Potency (CASKI) | Potency (HeLa) | Potency (SKOV3) | Potency (Tov-21-G) | Potency (Tov112D)

c1ccc2c(c1)OCC(C1=NCCN1)O2 (centres undefined)
active: Potency (Hek293T) 28.2 µM | Potency (PA-1) 15.8 µM | Potency (Tov-21-G) 15.8 µM
inactive: Potency [4]

CNC(=O)c1ccc(N2C(=S)N(c3ccc(C#N)c(C(F)(F)F)c3)C(=O)C23CCC3)cc1F
inactive: Potency (UISO) | Potency (WaGa) | Potency (C33A) | Potency (CAOV3) | Potency (CASKI) | Potency (Es-2) | Potency (HeLa) | Potency (OV90) | Potency (PA-1) | Potency (SKOV3) | Potency (Tov-21-G) | Potency (Tov112D)

CC(C)NCC(O)c1ccccc1Cl (centres undefined)
inactive: Potency (UISO) | Potency (WaGa) | Potency (C33A) | Potency (CAOV3) | Potency (CASKI) | Potency (Es-2) | Potency (HeLa) | Potency (Hek293T) | Potency (OV90) | Potency (PA-1) | Potency (SKOV3) | Potency (Tov-21-G) | Potency (Tov112D) | activity, negative = cell killing [1, 5] -16.7% | activity, negative = cell killing [1, 6] -18.1% | Potency (astro)
